Assay results: PubChem BioAssay AID1898 (National Center for Advancing Translational Sciences (NCATS), 2009)
The list shows a part of the results. Records with an inconclusive call do not appear. Calls of active or inactive are those of the source. The call rests on the fitted dose curve; in most records, active means well fitted curve in the direction sought with a large enough effect; inconclusive means small, poorly fitted or top-dose-only effect, or another doubt; inactive means no such curve, though single readings can be large or run the other way.

Experiment: Secondary assay for Activators of Human Pyruvate Kinase M2 isoform - Cell Titer Glo cytotoxicity assay; further: % of control where 0% means no effect
Conditions: HeLa viability, CellTiter-Glo ATP luminescence, 24 h; series mostly up to 57.5 µM; activity change, negative = cytotoxicity: at the top concentration
Experimental: NIH Chemical Genomics Center [NCGC] Matthew G. Vander Heiden, M.D., Ph.D. [Harvard Medical School, 77 Avenue Louis Pasteur, Boston, MA 02115] MLPCN Grant: 1 R03 MH085679-01 NCGC Assay Overview: We have identified a series of activators of the M2 isoform of human pyruvate kinase. The assay described here examines the cytotoxicity of these compounds by measuring the total ATP content of Hela cells after 24 hrs of exposure to compound.
Assay Protocol: 500 Hela cells/ 4ul in media (DMEM with high glucose, 10% FBS, 1x Pen Strep, 1x NEAA) were dispensed into a white solid 1536-microwell plate with a Thermo Multidrop. The plates were incubated at 37 degrees Celsius for 24 hours. The cells were then treated with compounds using the Kalypsys pin tool, delivering 23 nl of test compounds and the control doxorubicin. The plates were then incubated for an additional 24 hours at 37 degrees C after which 4 ul of Promega Cell-Titer Glo was dispensed using the Thermo Multidrop. The plates were incubated at room temperature for 10 min before reading luminescence on the Perkin Elmer ViewLux with images collected with 2x binning and a 5 sec exposure time.

Row | Compound | activity change, negative = cytotoxicity
1 | Cn1c2cc(B(O)O)sc2c2cnn(Cc3ccccc3F)c(=O)c21 | 5.07% (inactive)
2 | O=C(NCc1cccs1)C1CCN(S(=O)(=O)c2ccc3c(c2)OCCO3)CC1 | 7.05% (inactive)
3 | O=S(=O)(NC1CCN(S(=O)(=O)c2ccc3c(c2)OCCO3)CC1)c1c(F)cccc1F | -10.7% (inactive)
4 | O=C(NCc1ccccn1)c1c(O)c2c([nH]c1=O)CCCC2 | 1.11% (inactive)
5 | O=S(=O)(NCCCCCCNS(=O)(=O)c1c(F)cccc1F)c1ccc2c(c1)OCCO2 | -2.79% (inactive)
6 | CN(C)N=Nc1ccc2nc[nH]c2c1 | -5.89% (inactive)
7 | O=S(=O)(NCC1CN(S(=O)(=O)c2ccc3c(c2)OCCO3)C1)c1c(F)cccc1F | 7.45% (inactive)
8 | CSc1nc2ccc(S(=O)(=O)N3CCc4ccccc43)cc2s1 | -25.9% (inactive)
9 | Cc1ccc(Cn2ncc3c4sc(C)cc4n(C)c3c2=O)c(C)c1 | -8.1% (inactive)
10 | CC(=O)c1cc(C#N)c(SCC(=O)Nc2nccs2)nc1C | -6.98% (inactive)
11 | Cc1cc2c(s1)c1cnn(Cc3c(F)cccc3Cl)c(=O)c1n2C | 0.849% (inactive)
12 | O=C(c1c(F)cccc1F)N1CCN(S(=O)(=O)c2ccc3c(c2)OCCO3)CC1 | -20.9% (inactive)
